# The source made the active and inactive calls.
# Assays:
# [1] = test system: Human papillomavirus type 1a protein E7 (residues 44-93); assay: HPV1a E7 fragment binders on microarrays, primary screen, biochemical, small-molecule microarray, residues 44-93, 635 nm fluorescence (AID 1108); settings: small-molecule microarray binding, fluorescence 635 nm; higher = more signal;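 also: E7 fragment applied at 1 µg/mL in TBST for 1 h at 4 C; score combines spot fluorescence with its signal to noise ratio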
# [2] = modulators of HCV replicon luciferase signal, primary screen, HCV replication inhibitor project, Huh7 cells, luciferase reporter (AID 1109); settings: 48 h, higher = more signal;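 also: huh7 hepatoma cells harbouring a luciferase neomycin HCV replicon reporter; luciferase luminescence as measure of HCV replicon replication; test concentration not given here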
# [3] = target: Left-right determination factor 2 (Homo sapiens) (UniProt O00292); assay: LEFTY2 binders on small-molecule microarrays, primary screen, biochemical, small-molecule microarray, 635 nm fluorescence scan (AID 1110); settings: LEFTY2 binding, higher = more signal
# [4] = target: Calmodulin-1 (Homo sapiens) (UniProt P0DP23); assay: CALM1 binders on microarrays, EGTA buffer, profiling panel, biochemical, small-molecule microarray, Cy5-labelled CALM1 (AID 1111); settings: Cy5-CALM1 binding fluorescence, higher = more signal;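 also: labelled calmodulin applied in Tris saline Tween buffer holding calcium plus EGTA and DTT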
# [5] = target: Calmodulin-1 (Homo sapiens) (UniProt P0DP23); assay: calcium-bound CALM1 binders on microarrays, profiling panel, artefact control for SMM control-protein annotation, biochemical, small-molecule microarray, Cy5-labelled CALM1, plus calcium (AID 1112); settings: Cy5-CALM1 binding fluorescence, higher = more signal;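 also: score merges spot fluorescence with signal to noise from triplicate slides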
# [6] = small-molecule microarray binders of probe aWnt5a, primary screen, biochemical, biotinylated probe, 635/667 nm fluorescence (AID 1113); settings: higher = more signal;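 also: score merges 667 nm fluorescence intensity with signal-to-noise per printed feature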
# [7] = small-molecule microarray binders of probe aShh, primary screen, biochemical, biotinylated probe, 635/667 nm fluorescence (AID 1114); settings: higher = more signal;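 also: probe is biotin-labelled aShh protein from a stem cell growth factor screen; measures binding of labelled protein to compounds printed on the slide; score merges feature fluorescence at 667 nm with signal-to-noise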
# [8] = small-molecule microarray binders of probe aNog, primary screen, biochemical, biotinylated probe, 635/667 nm fluorescence (AID 1115); settings: higher = more signal;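 also: probe is biotinylated aNog protein used at 0.15 µg/mL for 1 h at 4 C; z-score combines 667 nm fluorescence of each spot with its signal to noise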
# [9] = target: Torsin-1A-interacting protein 1 (Homo sapiens) (UniProt Q5JTV8); assay: LAP1 binders from COS7 cell lysate, primary screen, small-molecule microarray, 635/667 nm fluorescence (AID 1116); settings: COS7-hLAP1 lysate binding, 635 nm fluorescence, higher = more signal
# [10] = target: Alpha-bungarotoxin (Bungarus multicinctus) (UniProt P60615); assay: alpha-bungarotoxin binders on microarray, profiling panel, artefact control for SMM control protein annotation, biochemical, small-molecule microarray, Alexa647 label, 635/667 nm fluorescence (AID 1117); settings: alpha-BTX-A647 binding fluorescence, higher = more signal
# Albumin (Bos taurus) = Albumin (Bos taurus) (UniProt P02769); assay: bovine serum albumin binders on microarray, profiling panel, artefact control for SMM control protein annotation, biochemical, small-molecule microarray, Alexa647 label, 635/667 nm fluorescence (AID 1118); settings: BSA-A647 binding, fluorescence 635 nm, higher = more signal;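 also: score merges 667 nm emission intensity and signal-to-noise per printed compound spot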
# [11] = small-molecule microarray binders of probe aXIP, primary screen, biochemical, NeuroSMM set, 635/667 nm fluorescence (AID 1119); settings: higher = more signal, called active from +8 up or from −8 down;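 also: probe is the protein aXip251-270 applied at 1 µg/mL to compound-printed slides; binding of probe to printed compounds measured as 667 nm fluorescence plus signal to noise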
# [12] = small-molecule binders of probe aNOTCH3, primary screen, biochemical, small-molecule microarray, 635/667 nm fluorescence (AID 1120); settings: higher = more signal;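 also: probe is a biotin-tagged antibody raised against NOTCH3 rather than NOTCH3 protein; score merges spot fluorescence near 667 nm with spot signal to noise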
# [13] = small-molecule binders of probe aNOTCH2, primary screen, biochemical, small-molecule microarray, 635/667 nm fluorescence (AID 1121); settings: higher = more signal;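 also: score merges feature fluorescence read at 667 nm with its signal to noise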
# [14] = target: Carbonic anhydrase 2 (Homo sapiens) (UniProt P00918); assay: CAII small-molecule binders, profiling panel, biochemical, small-molecule microarray, Alexa647-labelled CAII (AID 1122); settings: CAII-A647 binding fluorescence, higher = more signal
# [15] = COS7 lysate on small-molecule microarray, probe aHis, 635 nm (AID 1123); settings: COS7 cell lysate, fluorescence, higher = more signal;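 also: z-score combines 667nm fluorescence intensity with signal-to-noise per printed compound spot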
# [16] = compound binding in COS7 lysate, probe aLAP1, primary screen, cell lysate, small-molecule microarray (AID 1124); settings: probe aLAP1, fluorescence, higher = more signal;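 also: lysate comes from COS7 cells expressing LAP1 and is applied at 0.3 µg/mL; score merges spot fluorescence near 667 nm with signal-to-noise over triplicate slides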
# Sam68 (KHDRBS1) = assay: Sam68 small-molecule binders, primary screen, biochemical, small-molecule microarray, 635 nm fluorescence (AID 1125); settings: small-molecule microarray binding, higher = more signal;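 also: score merges 667 nm channel intensity with signal to noise over triplicate slides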
# [17] = test system: Chordin-like protein 2 (CHRDL2); assay: CHRDL2 small-molecule binders, primary screen, biochemical, small-molecule microarray, 635 nm fluorescence (AID 1126); settings: small-molecule microarray binding, fluorescence 635 nm; higher = more signal;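 also: printed compound slides probed with Chrdl2 protein at 4 µg/mL for 1 h at 4 C; score merges 667 nm emission intensity with signal to noise over three replicate slides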
# [18] = target: Concanavalin-A (Canavalia ensiformis) (UniProt P02866); assay: ConA small-molecule binders, primary screen, artefact control for SMM control protein annotation, biochemical, small-molecule microarray, Alexa647 label, 635 nm (AID 1127); settings: ConA-A647 binding fluorescence, higher = more signal;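 also: z combines 667 nm emission intensity with signal-to-noise across three replicate slides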
# Chain of Concanavalin-A (Canavalia ensiformis) (P02866 whole entry, looked up): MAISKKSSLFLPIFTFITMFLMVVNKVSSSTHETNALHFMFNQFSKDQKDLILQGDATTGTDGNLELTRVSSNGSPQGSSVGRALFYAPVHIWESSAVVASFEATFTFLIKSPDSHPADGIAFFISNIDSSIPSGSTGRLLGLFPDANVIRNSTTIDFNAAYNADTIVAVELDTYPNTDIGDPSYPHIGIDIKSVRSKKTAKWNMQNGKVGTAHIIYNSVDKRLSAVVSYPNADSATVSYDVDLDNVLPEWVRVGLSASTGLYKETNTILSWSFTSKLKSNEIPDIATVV
# Chain of Albumin (Bos taurus) (P02769 whole entry, looked up): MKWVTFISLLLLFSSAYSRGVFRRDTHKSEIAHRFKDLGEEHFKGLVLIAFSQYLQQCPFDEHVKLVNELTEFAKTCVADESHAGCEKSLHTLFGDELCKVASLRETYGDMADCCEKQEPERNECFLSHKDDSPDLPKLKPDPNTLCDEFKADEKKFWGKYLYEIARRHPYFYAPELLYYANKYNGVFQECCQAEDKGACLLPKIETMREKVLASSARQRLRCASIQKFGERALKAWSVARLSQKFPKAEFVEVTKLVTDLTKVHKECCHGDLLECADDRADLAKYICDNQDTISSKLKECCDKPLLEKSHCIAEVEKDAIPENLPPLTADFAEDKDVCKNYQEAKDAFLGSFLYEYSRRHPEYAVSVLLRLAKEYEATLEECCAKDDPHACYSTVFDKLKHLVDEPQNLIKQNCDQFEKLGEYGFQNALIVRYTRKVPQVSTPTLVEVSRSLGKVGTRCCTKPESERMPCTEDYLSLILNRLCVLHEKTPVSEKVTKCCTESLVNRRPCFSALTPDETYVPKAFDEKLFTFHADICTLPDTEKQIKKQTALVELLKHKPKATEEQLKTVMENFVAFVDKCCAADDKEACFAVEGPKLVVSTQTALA
# Chain of Left-right determination factor 2 (Homo sapiens) (O00292 whole entry, looked up): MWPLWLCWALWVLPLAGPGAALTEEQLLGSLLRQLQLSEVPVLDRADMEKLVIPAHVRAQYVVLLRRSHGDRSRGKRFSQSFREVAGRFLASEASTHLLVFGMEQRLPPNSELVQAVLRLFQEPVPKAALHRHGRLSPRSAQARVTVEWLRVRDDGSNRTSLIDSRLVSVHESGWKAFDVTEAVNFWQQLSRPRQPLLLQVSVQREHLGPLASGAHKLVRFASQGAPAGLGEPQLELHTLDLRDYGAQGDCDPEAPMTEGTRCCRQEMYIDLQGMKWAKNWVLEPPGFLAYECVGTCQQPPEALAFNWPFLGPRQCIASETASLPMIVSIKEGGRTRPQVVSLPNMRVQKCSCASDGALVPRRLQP
# Chain of Alpha-bungarotoxin (Bungarus multicinctus) (P60615 whole entry, looked up): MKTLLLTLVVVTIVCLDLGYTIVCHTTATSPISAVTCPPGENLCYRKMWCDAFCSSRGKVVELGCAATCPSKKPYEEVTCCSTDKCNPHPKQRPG
# Chain of Torsin-1A-interacting protein 1 (Homo sapiens) (Q5JTV8 whole entry, looked up): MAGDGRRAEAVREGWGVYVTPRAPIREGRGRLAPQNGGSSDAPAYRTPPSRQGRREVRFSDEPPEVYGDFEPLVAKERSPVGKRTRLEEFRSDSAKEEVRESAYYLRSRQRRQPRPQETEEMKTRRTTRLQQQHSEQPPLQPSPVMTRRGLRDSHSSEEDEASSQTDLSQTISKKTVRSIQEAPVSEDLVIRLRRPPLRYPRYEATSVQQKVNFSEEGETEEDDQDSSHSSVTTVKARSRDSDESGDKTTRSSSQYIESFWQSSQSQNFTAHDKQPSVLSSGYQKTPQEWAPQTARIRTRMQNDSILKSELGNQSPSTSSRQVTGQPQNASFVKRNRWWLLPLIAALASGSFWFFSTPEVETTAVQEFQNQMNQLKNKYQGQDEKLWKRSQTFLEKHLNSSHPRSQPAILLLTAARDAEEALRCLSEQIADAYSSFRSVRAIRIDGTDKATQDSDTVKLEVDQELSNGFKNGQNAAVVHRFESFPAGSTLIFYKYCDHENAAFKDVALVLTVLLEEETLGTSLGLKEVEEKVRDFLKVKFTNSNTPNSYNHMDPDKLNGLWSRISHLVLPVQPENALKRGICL
Structure (SMILES),composite z-score [1],z-score [2],composite z-score [3],composite z-score [4],composite z-score [5],composite z-score [6],composite z-score [7],composite z-score [8],composite z-score [9],composite z-score [10],composite z-score (Albumin (Bos taurus)),composite Z-score [11],composite z-score [12],composite z-score [13],composite z-score [14],composite z-score [15],composite z-score [16],composite z-score (Sam68 (KHDRBS1)),composite z-score [17],composite z-score [18]
O=C(NN=C1C[C@@H](O)[C@@H](O)[C@@H]2[C@@H]3C(=O)N(C[C@@H]4CCCO4)C(=O)[C@@H]3CC[C@H]12)OCc1ccccc1,-0.453,1.16,-0.156,0.0715,0.226,0.0377,-0.0146,0.154,0.349,0.275,0.534,0.42 (inactive),0.0522,-0.0081,-0.273,0.109,-0.0716,-0.534,-0.187,0.305
C=COC[C@@H]1CN2[C@@H](CC[C@@H](C)[C@@H]2c2ccc(Br)cc2)C(=O)O1,-0.0205,-0.0522,-0.0429,-0.941,-1.26,-0.124,0.0284,-0.0079,-0.111,0.259,0.0494,0.686 (inactive),-0.161,-0.14,0.0173,0.043,0.008,-0.0284,0.407,-0.563
C[C@@H]1NC(=O)[C@@H](C)COC(=O)[C@H](C)NC(=O)[C@@H](C)COC1=O,1.08,0.0151,0.737,-0.152,-0.521,-0.12,-0.243,0.0209,-0.143,0.144,0.591,-0.152 (inactive),-0.0339,-0.0907,0.394,0.1,-0.706,0.769,0.316,0.513
COC(=O)[C@H](C)NC(=O)CCC1CC(OC(=O)NCc2cccc3ccccc23)CC2(CCCC(COC(=O)NCC(c3ccccc3)c3ccccc3)O2)O1 (stereo not given in full),1.32,-0.977,0.889,-0.0132,-0.265,-0.0185,-0.273,-0.0157,0.345,0.0226,0.576,-0.171 (inactive),0.0242,-0.0895,0.553,1.27,0.433,1.32,-0.087,0.423
COc1cccc([C@H]2Oc3ccc(OC)cc3C(=NO[C@H](C)c3cn([C@H](CO)Cc4ccccc4)nn3)[C@@H]2O)c1,-0.995,-1.74,0.323,-1.57,-0.45,-0.175,-0.229,-0.141,0.169,-0.689,-1.28,-0.372 (inactive),-0.208,-0.187,0.406,0.418,0.0672,-0.779,0.08,-2.12
COCOc1ccc(Br)cc1C(=O)[C@@H]1O[C@H]1c1cccc(OC)c1,-0.392,-3.74,0.377,-0.213,-0.187,-0.148,-0.136,-0.0428,0.616,0.187,0.591,0.374 (inactive),-0.122,-0.108,0.041,0.696,0.0365,-0.395,0.589,-1.26
CON=Cc1ccc(C(=O)N2[C@H](c3ccc(C)cc3)[C@@H](C)CC[C@H]2C(=O)OC)cc1,1.25,-1.33,-0.203,-0.129,-0.121,-0.0044,0.0684,-0.0503,-0.0018,0.449,0.54,0.059 (inactive),0.0257,-0.202,0.0882,0.715,0.251,1.11,0.262,0.669
O=C1C2=CC[C@H]3C(=O)N(c4cccc(Oc5ccccc5)c4)C(=O)[C@H]3[C@H]2[C@H](O)[C@@H]2O[C@H]12,0.792,-4.64,0.516,0.0194,-0.32,-0.157,-0.273,-0.224,0.257,0.281,-0.0451,-0.0708 (inactive),0.0179,-0.132,-0.146,0.19,-0.0224,0.645,0.625,0.443
C[C@H]1CC[C@H]2C(=O)OC(CO)CN2[C@@H]1c1ccc(Br)cc1 (stereo not given in full),-0.558,-0.125,0.137,-0.201,-0.607,-0.0778,0.0284,-0.178,-0.303,0.867,0.0691,0.456 (inactive),-0.0647,-0.192,-0.244,-0.416,-0.311,0.253,0.453,-0.17
CCN1C(=O)[C@H]2[C@H]3[C@H](O)[C@H](O)CC(=NO[C@@H](C)c4cn([C@H](CO)Cc5ccccc5)nn4)[C@@H]3CC[C@H]2C1=O,0.696,-0.262,0.636,0.711,-0.209,-0.0403,-0.206,0.111,-0.117,0.889,0.233,0.299 (inactive),-0.0581,-0.184,0.556,0.875,0.547,1.28,0.399,0.941
Cc1ccc(S(=O)(=O)NC(CCc2ccccc2)CC(=O)C(C)(C)C)cc1 (stereo not given),0.52,-2.04,0.445,-0.0921,-0.418,-0.125,0.304,-0.0626,-0.0055,0.369,-0.122,0.6 (inactive),0.0591,-0.0984,0.0117,0.0881,-0.113,0.93,0.686,0.87
